Compound activity: PubChem BioAssay, National Center for Advancing Translational Sciences (NCATS)
Most compounds without a hit are left out; they make up all but 21% or so of the library.
DT40 TDP1 CPT: qHTS for Inhibitors of human tyrosyl-DNA phosphodiesterase 1 (TDP1): qHTS in cells in presence of CPT; Potency, µM (titrated, usually from 46.2 µM), inactives show top-dose activity change, negative = growth inhibition, usual class: inhibitors; actives 12% (n = 420,000); chicken DT40 Tdp1-/-;hTDP1 cells + 20 nM CPT, ATP luminescence, 48 h; AID 686979, 2013; note: potency is the fitted concentration of half-maximal effect; nearly all actives have a fitted effect of over 55% in size
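Cell growth measured by CellTiter-Glo luminescence after a minimum 48 h, 37 C compound exposure with 20 nM CPT in Tdp1-knockout DT40 cells stably expressing hTDP1, seeded 400/well; qHTS titration format.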
ELG1 repair inh: qHTS screen for small molecules that inhibit ELG1-dependent DNA repair in human embryonic kidney (HEK293T) cells expressing luciferase-tagged ELG1 | HEK293T ELG1-luciferase reporter, luminescence, 16 h; DNA damage induced by 5-fluorouridine | Potency, µM (series often up to 46.1 µM), for inactives: at the highest dose activity change, negative = inhibition, most hits filed as inhibitors | actives 2.3% (n = 330,000) | AID 504467, 2011; note: potency is the fitted concentration of half-maximal effect; nearly all actives have a fitted effect of over 55% in size
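Reporter activity after DNA damage by 5-fluorouridine is monitored. Compound-treated cells incubate 16 hr at 37 °C, then ONE-Glo is added for 30 min before luminescence reading.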
IL1B secr inh: qHTS for Inhibitors of Inflammasome Signaling: IL-1-beta AlphaLISA Primary Screen; THP-1 LPS/ATP IL-1B secretion, AlphaLISA, 16 h; stronger effect = lower value; activity change, % at 57.5 µM; actives 4.7% (n = 360,000); AID 743279, 2014; in the data active = activity change below about -50%; inconclusive = mostly about -30% to -49%
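Secreted IL-1B measured by AlphaLISA bead assay after 16 h compound exposure of THP-1 cells; compounds (final up to 57.5 uM) added 1 h before LPS (250 ng/mL) and ATP (1.25 mM) stimulation; lower signal means less secretion.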
DT40 TDP1 no CPT: qHTS for Inhibitors of human tyrosyl-DNA phosphodiesterase 1 (TDP1): qHTS in cells in absence of CPT. AID 686978, 2013. DT40 Tdp1-/- hTDP1 cells, no CPT, ATP luminescence, 48 h. actives 15% (n = 420,000). Potency, µM (doses to about 46.2 µM), for the others: top-dose activity change, negative = growth inhibition, usual class: inhibitors; note: potency is the fitted concentration of half-maximal effect; nearly all actives have a fitted effect of over 55% in size
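Stably hTDP1-transfected Tdp1-null chicken DT40 cells were treated with library compounds minus camptothecin and grown for at least 48 hr at 37 °C, after which cellular ATP was quantified by luminescence.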
RORg inh: qHTS for inhibitors of ROR gamma transcriptional activity | Nuclear receptor ROR-gamma (Mus musculus), P51450 | Drosophila S2 Gal4-RORgamma UAS-luciferase reporter, 20 h | Potency, µM (highest dose often 53.6 µM), inactives show at the top dose activity change, negative = inhibition, most hits filed as inhibitors | actives 5.4% (n = 310,000) | AID 2551, 2010; note: potency is the fitted concentration of half-maximal effect; nearly all actives have a fitted effect of over 60% in size
Target sequence (P51450 whole entry, looked up, the tested form may be a part): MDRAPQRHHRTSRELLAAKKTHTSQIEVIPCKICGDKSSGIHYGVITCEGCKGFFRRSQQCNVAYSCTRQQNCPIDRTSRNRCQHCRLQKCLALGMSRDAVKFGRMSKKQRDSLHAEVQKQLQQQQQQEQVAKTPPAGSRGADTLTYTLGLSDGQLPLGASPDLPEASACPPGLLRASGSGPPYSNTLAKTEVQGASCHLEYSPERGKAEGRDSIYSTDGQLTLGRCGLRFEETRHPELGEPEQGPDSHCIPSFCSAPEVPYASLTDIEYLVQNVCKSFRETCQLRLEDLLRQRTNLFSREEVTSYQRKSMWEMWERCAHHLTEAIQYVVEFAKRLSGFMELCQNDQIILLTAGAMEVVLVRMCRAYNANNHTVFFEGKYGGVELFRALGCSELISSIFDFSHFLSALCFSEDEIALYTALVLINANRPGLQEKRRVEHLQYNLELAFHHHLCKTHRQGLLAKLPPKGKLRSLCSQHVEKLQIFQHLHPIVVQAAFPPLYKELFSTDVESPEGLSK
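ROR gamma transcriptional activity was tracked as Gal4-UAS luciferase output in stably transfected Drosophila Schneider cells, with compound added 1 hr before 700 uM copper sulfate induction and a 20 hr ambient-temperature incubation.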
Gal4-VP16 FLuc: VP16 counterscreen qHTS for inhibitors of ROR gamma transcriptional activity. Drosophila S2 Gal4-VP16 UAS-luciferase, luminescence, 20 h. Potency, µM (series often up to 53.6 µM), inactives show at the top dose activity, negative = inhibition, hits mostly inhibitors. actives 3.5% (n = 310,000);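 note: Gal4-VP16 expression switched on by copper sulfate through the metallothionein promoter; potency is the fitted concentration of half-maximal effect; nearly all actives have a fitted effect of over 50% in size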
Active calls of the source: *; i = inactive; u = inconclusive; x = no result given; [ ] = dose if it differs, or a comment. Unless noted, calls come from the whole dose curve; as a rule, active = well fitted curve in the direction sought with a large enough effect; inconclusive = small, poorly fitted or top-dose-only effect, or another doubt; inactive = no such curve, though single readings can be large; an effect the other way counts as inactive or inconclusive. % is set by controls: 0 for no effect and ±100 for the full control effect.

SMILES	DT40 TDP1 CPT	ELG1 repair inh	IL1B secr inh	DT40 TDP1 no CPT	RORg inh	Gal4-VP16 FLuc
COc1ccc(NC(=O)Nc2ccc(OC)cc2)cc1	-17%	u	3	0%	12%	u
C/C(=N\NC(=S)NCCc1ccccc1)c1cccs1	5.2µM*	-8%	37	5.2µM*	4.5µM*	1.4µM*
CC(=O)C[C@H](O)[C@@H](NC(=O)OC(C)(C)C)C(C)C	x	x	x	x	-3%[10 µM]	-4%[10 µM]
O=C(O)c1ccccc1C(=O)OCCCc1ccncc1	-2%	11%	14	-2%	x	x
C=CCc1cccc(/C=N/NC(=O)c2ccc3nc[nH]c3c2)c1O	9.2µM*	u	236	5.8µM*	u	u
COc1cc(/C=C2/C(=N)N3C(c4ccccc4)=CSC3=NC2=O)ccc1OCC(=O)O	21µM*	16%	-5	15µM*	20%	-10%
O=C(NCc1cccs1)c1csc([C@@H]2C[C@H](O)[C@@H](CO)O2)n1	-28%	x	16	-29%	x	x
CCOc1cc(C(=O)NCC(c2ccc(N(C)C)cc2)N2CCOCC2)cc(OCC)c1OCC (stereo unspecified)	21µM*	x	x	18µM*	x	x
Cc1ccc(C(=O)NCCc2cccc(Cl)c2)cc1[N+](=O)[O-]	21µM*	u	-56*	21µM*	u	7%
Cc1nnc(N=c2ssnc2Cl)o1	1µM*	u	-15	1µM*	x	x
CC(C)c1ccc(Nc2ncc3c(n2)CCN(C(=O)Nc2ccc(F)c(Cl)c2)C3)cc1	u	x	-13	u	x	x
COc1cc(OC)cc(C(=O)NCc2ccc(-n3cccc3)cc2)c1	18µM*	-13%	-17	u	8%	-3%
CCN(CC(=O)Nc1c(F)cccc1F)C(=O)C1CCCN(C(=O)c2ccc(Cl)cc2)C1 (stereo unspecified)	-1%	8%	i	-19%	10µM*	11µM*
NCC(=O)c1c[nH]c2ccccc12	u	x	x	-8%	x	x
COC(=O)[C@H](CCCN=C(N)N)NC(=O)CCCc1c(-c2ccccc2)[nH]c2c(F)cc(F)cc12	x	x	x	x	2%	-9%
CC(C)(C)c1nnc2sc(SCCN3C(=O)c4ccccc4C3=O)nn2c1=O	-13%	2%	-5	-1%	1%[10 µM]	0%
CCCCNC(=O)C1(C)CCN1C(=O)c1cccc2c1OCCO2 (stereo unspecified)	0%	x	12	-8%	x	x
Fc1cccc(NC(=S)NNc2ccccc2)c1	3.3µM*	-21%	0	2.6µM*	1.3µM*	2.2µM*
N=c1c2c(n(Cc3ccc(Cl)cc3)c3c1CCC3)CCC2	2.3µM*	2.9µM*	-67*	2.3µM*	-8%	u
Cc1ccc2cc(C#N)c(NCc3ccco3)nc2c1	23µM*	1%	13	u	0%	-27%
CCOC(=O)N1C(=O)[C@](CC)(c2ccccc2)N1C(=O)OCC	8.2µM*	-21%	-98*	u	24%	5%
COC(=O)C1=C(C)N(c2ccccc2)/C(=C/c2cccs2)C1=O	-28%	-14%	-2	u	-14%	1%
COc1ccc(-c2noc(N3CCC(C(=O)Nc4ccccc4OC)CC3)n2)cc1	u	23µM*	-25	u	-2%	-17%
